# How the values were obtained:
# [1] = target: T1, Inhibitor of nuclear factor kappa-B kinase subunit epsilon (Homo sapiens) (UniProt Q14164); conditions: at 1 µM;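 note: reported values are averaged percent inhibition figures against human IKKε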
# T1 sequence (whole entry): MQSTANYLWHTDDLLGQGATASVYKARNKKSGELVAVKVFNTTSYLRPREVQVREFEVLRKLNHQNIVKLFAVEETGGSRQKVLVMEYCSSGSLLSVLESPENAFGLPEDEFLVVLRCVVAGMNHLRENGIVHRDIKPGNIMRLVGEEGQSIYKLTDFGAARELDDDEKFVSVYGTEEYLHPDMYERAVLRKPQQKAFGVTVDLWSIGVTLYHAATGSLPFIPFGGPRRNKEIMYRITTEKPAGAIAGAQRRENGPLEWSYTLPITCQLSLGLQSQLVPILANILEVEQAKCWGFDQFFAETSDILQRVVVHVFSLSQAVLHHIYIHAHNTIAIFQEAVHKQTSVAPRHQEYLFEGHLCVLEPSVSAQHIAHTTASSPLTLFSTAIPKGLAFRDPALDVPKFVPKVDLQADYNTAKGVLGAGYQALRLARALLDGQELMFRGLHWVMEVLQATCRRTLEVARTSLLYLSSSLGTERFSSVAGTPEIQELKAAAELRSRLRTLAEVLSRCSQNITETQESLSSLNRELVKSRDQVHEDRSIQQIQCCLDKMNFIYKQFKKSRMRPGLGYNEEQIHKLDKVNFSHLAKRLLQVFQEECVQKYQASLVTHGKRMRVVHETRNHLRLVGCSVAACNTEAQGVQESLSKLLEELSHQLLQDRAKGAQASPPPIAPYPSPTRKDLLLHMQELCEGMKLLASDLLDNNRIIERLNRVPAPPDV
# [2] = target: T2, Serine/threonine-protein kinase Nek1 (Homo sapiens) (UniProt Q96PY6); conditions: at 0.1 µM
# T2 sequence (whole entry): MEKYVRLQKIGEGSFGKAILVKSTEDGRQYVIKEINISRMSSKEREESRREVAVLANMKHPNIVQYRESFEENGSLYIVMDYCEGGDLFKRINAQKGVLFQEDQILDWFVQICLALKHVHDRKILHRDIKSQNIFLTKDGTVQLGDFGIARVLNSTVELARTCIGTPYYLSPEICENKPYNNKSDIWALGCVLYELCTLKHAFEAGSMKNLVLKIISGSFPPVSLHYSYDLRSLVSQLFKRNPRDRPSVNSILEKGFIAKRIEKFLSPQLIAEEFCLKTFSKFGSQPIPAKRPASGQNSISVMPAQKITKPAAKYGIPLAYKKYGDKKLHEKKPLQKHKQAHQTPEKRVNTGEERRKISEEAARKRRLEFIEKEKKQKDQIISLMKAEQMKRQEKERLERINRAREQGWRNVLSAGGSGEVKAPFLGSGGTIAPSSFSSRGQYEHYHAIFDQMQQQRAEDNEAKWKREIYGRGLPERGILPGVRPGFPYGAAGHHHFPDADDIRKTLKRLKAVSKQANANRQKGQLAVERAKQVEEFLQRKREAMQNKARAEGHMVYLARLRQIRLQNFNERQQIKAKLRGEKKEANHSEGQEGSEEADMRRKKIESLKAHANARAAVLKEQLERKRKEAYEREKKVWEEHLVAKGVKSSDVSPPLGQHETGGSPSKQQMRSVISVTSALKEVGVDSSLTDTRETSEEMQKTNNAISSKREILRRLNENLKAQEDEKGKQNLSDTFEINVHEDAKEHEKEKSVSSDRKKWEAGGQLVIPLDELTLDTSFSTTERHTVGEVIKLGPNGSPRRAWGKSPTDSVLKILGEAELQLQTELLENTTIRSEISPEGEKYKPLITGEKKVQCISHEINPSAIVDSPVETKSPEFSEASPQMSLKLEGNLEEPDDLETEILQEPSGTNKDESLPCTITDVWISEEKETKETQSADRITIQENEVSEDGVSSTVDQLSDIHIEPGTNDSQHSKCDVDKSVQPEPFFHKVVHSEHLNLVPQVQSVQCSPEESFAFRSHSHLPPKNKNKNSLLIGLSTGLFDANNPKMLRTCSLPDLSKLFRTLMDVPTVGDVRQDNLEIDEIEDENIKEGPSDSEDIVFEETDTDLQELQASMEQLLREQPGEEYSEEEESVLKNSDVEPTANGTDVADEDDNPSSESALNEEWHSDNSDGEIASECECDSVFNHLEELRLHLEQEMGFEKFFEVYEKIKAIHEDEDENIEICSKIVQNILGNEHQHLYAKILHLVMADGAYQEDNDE
# [3] = target: T2, Serine/threonine-protein kinase Nek1 (Homo sapiens); conditions: at 1 µM
# [4] = target: T3, Serine/threonine-protein kinase Nek2 (Homo sapiens) (UniProt P51955); conditions: at 0.1 µM
# T3 sequence (whole entry): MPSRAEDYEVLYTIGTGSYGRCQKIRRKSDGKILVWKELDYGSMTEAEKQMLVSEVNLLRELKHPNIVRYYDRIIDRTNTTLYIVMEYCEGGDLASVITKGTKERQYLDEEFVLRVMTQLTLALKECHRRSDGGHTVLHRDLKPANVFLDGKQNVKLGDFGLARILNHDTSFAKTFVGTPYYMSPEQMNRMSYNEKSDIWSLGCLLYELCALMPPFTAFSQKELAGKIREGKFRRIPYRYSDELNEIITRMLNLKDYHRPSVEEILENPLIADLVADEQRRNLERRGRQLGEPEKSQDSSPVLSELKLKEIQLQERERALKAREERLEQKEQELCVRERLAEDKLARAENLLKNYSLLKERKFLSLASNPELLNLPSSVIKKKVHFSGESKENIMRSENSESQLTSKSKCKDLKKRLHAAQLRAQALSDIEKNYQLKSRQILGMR
# [5] = target: T3, Serine/threonine-protein kinase Nek2 (Homo sapiens); conditions: at 1 µM
# [6] = target: Serine/threonine-protein kinase Nek6 (Homo sapiens) (UniProt Q9HC98); conditions: at 0.1 µM
# [7] = target: Serine/threonine-protein kinase Nek6 (Homo sapiens) (UniProt Q9HC98); conditions: at 1 µM
# [8] = target: Serine/threonine-protein kinase Nek7 (Homo sapiens) (UniProt Q8TDX7); conditions: at 0.1 µM
# [9] = target: Serine/threonine-protein kinase Nek7 (Homo sapiens) (UniProt Q8TDX7); conditions: at 1 µM
# [10] = target: T4, Serine/threonine-protein kinase Nek9 (Homo sapiens) (UniProt Q8TD19); conditions: at 0.1 µM
# T4 sequence (whole entry): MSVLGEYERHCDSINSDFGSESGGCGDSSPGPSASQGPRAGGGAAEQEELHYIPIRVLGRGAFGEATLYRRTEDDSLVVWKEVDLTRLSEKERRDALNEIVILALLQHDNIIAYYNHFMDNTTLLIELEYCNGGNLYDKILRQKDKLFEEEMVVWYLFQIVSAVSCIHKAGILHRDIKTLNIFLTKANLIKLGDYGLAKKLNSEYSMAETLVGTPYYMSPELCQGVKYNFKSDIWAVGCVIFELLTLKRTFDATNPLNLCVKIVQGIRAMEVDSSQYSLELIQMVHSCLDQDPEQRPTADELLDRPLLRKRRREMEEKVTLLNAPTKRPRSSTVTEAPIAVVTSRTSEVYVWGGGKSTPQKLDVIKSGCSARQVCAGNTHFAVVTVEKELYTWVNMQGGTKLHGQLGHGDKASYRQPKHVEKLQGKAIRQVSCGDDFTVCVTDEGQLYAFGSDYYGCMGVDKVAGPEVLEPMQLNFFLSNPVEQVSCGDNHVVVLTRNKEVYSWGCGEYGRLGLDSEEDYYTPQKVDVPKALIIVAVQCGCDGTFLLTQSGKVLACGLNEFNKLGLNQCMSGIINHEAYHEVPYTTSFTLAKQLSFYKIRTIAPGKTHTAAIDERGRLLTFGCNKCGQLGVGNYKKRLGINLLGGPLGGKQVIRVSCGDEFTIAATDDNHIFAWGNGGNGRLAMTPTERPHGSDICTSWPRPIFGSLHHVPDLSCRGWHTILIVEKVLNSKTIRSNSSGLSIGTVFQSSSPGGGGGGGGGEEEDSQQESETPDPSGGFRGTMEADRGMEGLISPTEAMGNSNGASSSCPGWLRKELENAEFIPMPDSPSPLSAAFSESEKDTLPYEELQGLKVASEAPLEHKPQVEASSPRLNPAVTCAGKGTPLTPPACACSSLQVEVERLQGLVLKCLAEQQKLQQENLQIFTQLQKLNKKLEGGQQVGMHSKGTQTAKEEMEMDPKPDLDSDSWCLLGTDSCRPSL
# [11] = target: T4, Serine/threonine-protein kinase Nek9 (Homo sapiens); conditions: at 1 µM
# [12] = target: Serine/threonine-protein kinase PLK1 (Homo sapiens) (UniProt P53350); conditions: at 0.1 µM
# [13] = target: Serine/threonine-protein kinase PLK1 (Homo sapiens) (UniProt P53350); conditions: at 1 µM
# [14] = target: T5, Dual specificity protein kinase TTK (Homo sapiens) (UniProt P33981); conditions: at 0.1 µM
# T5 sequence (whole entry): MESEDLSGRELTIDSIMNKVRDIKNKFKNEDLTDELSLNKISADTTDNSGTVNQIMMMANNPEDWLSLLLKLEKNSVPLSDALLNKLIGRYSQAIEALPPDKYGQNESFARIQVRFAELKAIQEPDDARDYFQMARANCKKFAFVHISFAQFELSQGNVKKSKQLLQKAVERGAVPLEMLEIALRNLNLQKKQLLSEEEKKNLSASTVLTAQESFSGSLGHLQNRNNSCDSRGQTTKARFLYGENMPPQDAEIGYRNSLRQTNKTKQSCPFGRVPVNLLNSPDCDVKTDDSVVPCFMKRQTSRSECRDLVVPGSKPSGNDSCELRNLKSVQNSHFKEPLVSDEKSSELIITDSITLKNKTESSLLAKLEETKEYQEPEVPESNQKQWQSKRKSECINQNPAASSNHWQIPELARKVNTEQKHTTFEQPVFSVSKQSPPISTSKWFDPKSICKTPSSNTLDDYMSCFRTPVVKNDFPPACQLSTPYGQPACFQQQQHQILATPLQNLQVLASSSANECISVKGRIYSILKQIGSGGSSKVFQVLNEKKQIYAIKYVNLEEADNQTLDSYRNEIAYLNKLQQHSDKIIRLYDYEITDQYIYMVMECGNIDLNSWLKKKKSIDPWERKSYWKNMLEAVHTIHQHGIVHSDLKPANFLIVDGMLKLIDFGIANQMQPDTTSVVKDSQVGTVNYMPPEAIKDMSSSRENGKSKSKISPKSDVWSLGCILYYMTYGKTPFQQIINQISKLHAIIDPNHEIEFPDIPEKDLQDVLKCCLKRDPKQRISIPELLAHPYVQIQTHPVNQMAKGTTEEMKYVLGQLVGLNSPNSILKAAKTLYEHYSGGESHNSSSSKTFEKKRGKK
# [15] = test system: T6, Receptor-type tyrosine-protein kinase FLT3 (Homo sapiens), P36888 [D835Y]; conditions: at 1 µM
# T6 sequence (whole entry): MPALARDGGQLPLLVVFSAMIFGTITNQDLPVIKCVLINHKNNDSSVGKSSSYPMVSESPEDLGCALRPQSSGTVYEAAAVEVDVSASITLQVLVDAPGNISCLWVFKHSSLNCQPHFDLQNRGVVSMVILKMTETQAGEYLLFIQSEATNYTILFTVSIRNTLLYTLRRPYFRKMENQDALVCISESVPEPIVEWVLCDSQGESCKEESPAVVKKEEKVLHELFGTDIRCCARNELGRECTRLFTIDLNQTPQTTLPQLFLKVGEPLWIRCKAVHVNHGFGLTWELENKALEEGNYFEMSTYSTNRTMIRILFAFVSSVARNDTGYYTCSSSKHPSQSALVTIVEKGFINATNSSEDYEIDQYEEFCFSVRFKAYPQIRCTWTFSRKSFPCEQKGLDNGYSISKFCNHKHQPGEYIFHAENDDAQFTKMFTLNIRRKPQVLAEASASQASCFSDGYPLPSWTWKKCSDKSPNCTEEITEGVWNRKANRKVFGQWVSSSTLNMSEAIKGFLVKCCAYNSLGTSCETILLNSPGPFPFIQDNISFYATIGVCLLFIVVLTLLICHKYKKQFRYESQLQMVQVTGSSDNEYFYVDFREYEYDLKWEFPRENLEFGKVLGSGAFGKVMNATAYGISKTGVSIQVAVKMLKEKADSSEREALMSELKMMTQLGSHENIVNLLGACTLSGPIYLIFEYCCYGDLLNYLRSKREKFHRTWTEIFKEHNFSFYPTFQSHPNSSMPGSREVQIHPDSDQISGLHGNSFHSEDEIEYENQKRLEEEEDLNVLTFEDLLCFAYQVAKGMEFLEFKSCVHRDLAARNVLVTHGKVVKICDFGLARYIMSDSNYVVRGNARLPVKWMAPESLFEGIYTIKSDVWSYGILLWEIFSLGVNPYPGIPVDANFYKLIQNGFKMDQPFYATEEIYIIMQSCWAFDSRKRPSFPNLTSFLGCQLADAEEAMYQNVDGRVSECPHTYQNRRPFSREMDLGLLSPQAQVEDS
# [16] = target: Vascular endothelial growth factor receptor 3 (Homo sapiens) (UniProt P35916); conditions: at 0.1 µM
# [17] = target: Vascular endothelial growth factor receptor 3 (Homo sapiens) (UniProt P35916); conditions: at 1 µM
# [18] = target: Macrophage colony-stimulating factor 1 receptor (Homo sapiens) (UniProt P07333); conditions: at 0.1 µM
# [19] = target: Macrophage colony-stimulating factor 1 receptor (Homo sapiens) (UniProt P07333); conditions: at 1 µM
# [20] = target: Tyrosine-protein kinase Fyn (Homo sapiens) (UniProt P06241); conditions: at 0.1 µM
# Tyrosine-protein kinase Fyn (Homo sapiens), sequence (P06241 2-537 limits assumed): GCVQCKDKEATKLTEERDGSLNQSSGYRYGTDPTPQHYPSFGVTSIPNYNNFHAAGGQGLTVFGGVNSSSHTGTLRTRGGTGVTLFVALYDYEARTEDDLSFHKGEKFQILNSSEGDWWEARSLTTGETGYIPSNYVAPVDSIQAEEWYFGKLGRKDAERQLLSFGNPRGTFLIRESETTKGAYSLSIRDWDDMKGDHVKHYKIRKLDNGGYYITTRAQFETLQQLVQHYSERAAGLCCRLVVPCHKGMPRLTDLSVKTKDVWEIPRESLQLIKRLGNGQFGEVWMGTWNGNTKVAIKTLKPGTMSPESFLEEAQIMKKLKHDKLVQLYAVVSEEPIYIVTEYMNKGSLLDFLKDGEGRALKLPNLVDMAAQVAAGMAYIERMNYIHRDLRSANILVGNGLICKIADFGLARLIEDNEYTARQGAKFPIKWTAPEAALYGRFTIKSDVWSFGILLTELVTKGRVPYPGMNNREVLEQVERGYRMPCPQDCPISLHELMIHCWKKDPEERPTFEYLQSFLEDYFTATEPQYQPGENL
# Serine/threonine-protein kinase Nek6 (Homo sapiens), sequence (Q9HC98 whole entry): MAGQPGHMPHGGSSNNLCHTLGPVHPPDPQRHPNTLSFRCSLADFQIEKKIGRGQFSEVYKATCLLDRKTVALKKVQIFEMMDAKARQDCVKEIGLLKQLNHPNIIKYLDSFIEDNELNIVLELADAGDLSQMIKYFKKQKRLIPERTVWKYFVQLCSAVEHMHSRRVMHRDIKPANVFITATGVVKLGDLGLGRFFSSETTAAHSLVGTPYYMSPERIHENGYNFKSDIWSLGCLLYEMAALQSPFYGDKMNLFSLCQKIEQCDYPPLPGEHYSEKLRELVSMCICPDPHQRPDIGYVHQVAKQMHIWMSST
# Macrophage colony-stimulating factor 1 receptor (Homo sapiens), sequence (P07333 whole entry): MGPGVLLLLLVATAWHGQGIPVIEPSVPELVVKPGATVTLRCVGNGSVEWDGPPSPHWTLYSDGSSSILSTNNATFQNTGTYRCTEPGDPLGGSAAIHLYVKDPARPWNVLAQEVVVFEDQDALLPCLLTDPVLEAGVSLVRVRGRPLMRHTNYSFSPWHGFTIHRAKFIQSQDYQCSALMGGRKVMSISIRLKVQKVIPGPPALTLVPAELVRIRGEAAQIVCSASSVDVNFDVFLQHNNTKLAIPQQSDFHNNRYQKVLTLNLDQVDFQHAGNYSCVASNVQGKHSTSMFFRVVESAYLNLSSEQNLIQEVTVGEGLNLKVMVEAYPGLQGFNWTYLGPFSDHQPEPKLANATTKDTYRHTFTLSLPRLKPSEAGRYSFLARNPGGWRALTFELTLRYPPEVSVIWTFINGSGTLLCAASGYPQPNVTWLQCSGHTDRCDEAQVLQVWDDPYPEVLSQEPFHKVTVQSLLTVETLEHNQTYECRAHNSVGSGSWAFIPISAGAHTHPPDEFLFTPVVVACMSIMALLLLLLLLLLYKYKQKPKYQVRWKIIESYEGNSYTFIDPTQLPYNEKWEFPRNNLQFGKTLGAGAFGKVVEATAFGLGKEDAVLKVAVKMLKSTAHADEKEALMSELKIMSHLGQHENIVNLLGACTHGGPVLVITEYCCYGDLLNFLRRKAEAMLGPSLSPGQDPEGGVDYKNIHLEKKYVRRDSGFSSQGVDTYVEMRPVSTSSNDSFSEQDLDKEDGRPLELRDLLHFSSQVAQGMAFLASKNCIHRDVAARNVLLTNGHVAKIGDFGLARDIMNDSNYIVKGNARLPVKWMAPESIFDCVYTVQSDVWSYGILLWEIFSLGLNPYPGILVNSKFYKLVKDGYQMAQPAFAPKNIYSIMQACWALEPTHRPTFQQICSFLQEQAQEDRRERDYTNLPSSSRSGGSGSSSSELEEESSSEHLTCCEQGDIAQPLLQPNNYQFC
# Serine/threonine-protein kinase PLK1 (Homo sapiens), sequence (P53350 whole entry): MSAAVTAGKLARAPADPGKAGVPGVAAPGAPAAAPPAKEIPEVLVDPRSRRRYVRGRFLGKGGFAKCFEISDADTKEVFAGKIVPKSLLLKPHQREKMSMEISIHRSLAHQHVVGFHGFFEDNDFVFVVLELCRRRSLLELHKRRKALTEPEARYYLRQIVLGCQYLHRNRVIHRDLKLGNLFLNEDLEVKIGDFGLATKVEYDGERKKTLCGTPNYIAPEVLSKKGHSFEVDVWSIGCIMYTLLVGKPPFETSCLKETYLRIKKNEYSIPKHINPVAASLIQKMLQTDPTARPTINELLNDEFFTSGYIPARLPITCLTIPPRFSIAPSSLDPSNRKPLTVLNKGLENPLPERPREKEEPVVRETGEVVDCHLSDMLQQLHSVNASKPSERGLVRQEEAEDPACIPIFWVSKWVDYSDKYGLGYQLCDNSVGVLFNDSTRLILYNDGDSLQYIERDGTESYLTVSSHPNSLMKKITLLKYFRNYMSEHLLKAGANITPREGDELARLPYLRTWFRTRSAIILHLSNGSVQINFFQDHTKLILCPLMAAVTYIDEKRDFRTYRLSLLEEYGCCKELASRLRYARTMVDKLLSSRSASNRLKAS
# Serine/threonine-protein kinase Nek7 (Homo sapiens), sequence (Q8TDX7 whole entry, looked up): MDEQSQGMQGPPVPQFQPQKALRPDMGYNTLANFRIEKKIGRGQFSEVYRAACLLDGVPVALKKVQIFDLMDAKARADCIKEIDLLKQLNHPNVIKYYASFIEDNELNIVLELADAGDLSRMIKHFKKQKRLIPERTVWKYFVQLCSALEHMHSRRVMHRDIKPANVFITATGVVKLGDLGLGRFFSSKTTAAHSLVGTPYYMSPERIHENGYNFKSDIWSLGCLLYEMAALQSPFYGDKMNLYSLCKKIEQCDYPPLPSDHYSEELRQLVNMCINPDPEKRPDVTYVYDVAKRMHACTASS
# Vascular endothelial growth factor receptor 3 (Homo sapiens), sequence (P35916 whole entry): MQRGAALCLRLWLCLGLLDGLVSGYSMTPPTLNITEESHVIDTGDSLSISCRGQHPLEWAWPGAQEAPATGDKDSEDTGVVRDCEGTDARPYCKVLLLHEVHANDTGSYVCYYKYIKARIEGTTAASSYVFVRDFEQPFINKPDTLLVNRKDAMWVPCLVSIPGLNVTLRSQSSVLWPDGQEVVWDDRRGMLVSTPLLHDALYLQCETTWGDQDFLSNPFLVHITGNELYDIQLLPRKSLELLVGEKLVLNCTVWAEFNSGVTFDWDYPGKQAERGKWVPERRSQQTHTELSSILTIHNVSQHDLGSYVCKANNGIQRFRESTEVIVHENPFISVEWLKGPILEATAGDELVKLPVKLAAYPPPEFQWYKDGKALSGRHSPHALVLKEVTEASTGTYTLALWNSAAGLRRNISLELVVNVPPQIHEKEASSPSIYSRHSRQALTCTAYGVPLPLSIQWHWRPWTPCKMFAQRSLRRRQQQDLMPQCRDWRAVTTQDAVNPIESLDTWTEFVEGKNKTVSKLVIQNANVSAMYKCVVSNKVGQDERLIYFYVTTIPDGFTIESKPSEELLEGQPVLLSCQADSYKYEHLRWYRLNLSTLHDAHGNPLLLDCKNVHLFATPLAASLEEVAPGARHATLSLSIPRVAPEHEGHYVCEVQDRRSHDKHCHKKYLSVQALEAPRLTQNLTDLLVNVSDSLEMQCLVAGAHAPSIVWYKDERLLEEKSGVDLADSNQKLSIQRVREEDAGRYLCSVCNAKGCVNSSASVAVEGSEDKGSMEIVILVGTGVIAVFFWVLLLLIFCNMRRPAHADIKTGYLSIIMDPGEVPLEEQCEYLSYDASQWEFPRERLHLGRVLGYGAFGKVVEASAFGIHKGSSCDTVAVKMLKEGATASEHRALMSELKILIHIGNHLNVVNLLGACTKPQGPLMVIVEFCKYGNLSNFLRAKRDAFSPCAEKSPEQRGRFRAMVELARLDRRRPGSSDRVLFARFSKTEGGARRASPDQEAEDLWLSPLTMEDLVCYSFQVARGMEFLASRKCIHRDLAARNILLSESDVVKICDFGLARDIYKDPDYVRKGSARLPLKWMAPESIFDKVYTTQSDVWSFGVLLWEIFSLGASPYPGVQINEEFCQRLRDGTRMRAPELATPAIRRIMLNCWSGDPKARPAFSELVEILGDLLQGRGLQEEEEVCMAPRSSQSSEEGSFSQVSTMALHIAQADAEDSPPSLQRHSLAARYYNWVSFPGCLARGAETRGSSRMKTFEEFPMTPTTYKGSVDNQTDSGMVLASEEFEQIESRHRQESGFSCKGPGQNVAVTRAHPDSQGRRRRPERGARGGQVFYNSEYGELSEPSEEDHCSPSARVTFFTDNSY
Structure (SMILES),inhibition [1],inhibition [2],inhibition [3],inhibition [4],inhibition [5],inhibition [6],inhibition [7],inhibition [8],inhibition [9],inhibition [10],inhibition [11],inhibition [12],inhibition [13],inhibition [14],inhibition [15],inhibition [16],inhibition [17],inhibition [18],inhibition [19],inhibition [20]
COc1cccc(-n2ncc3c(N/N=C/c4ccc(C)cc4)ncnc32)c1,6.9%,5.55%,9.78%,8.39%,10.7%,3.25%,3.08%,4.05%,10.1%,9.27%,9.51%,7.38%,14.2%,18.3%,10.3%,3.28%,4.5%,4.53%,12.9%,5.39%
NS(=O)(=O)c1cccc(Nc2cc(-c3ccc(F)cc3)n[nH]2)c1,8.08%,1.79%,3.87%,4.43%,6.1%,2.48%,6.59%,4.33%,4.76%,10.6%,9.48%,3.38%,3.33%,5.88%,13.9%,-0.78%,2.02%,3.25%,16.6%,1.7%

# Reference: ChEMBL document CHEMBL1961873, “Compounds: GSK PKIS; Assays: Nanosyn kinase panel” (2012)
